In the library only some 2.3% were active in any assay of this set; here they are far more common.
MsrA act: activates bovine MsrA enzyme; activation, % at 10.6 µM; 0.3% of 360,000 active; purified bovine MsrA, absorbance read-out; AID 602163; in the data active means activation above about 7.5%;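 further: 0% = vehicle and 100% = reference activator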
PP1 counter: PP1-alpha (human) inhibition in PP5 counter-screen; P62136; 0.9% of 320,000 active; AID 2235; purified PP1alpha, OMFP fluorescence; inhibition, % at 6.7 µM;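 active means inhibition above the mean inhibition of all tested compounds plus 3 SD, computed separately for each screening campaign, cut at about 15% in these data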
PP5 inh: inhibitors of human protein phosphatase 5 (PP5). P53041. purified PP5c, OMFP substrate fluorescence. inhibition, % at 6.7 µM. 0.18% of 320,000 active;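 active means inhibition above the campaign's mean inhibition across all tested compounds plus 3 SD, cut at about 9.5% in these data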;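 further: 0% = DMSO only and 100% = 100 µM cantharidin control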
Target sequence (P53041 whole entry, looked up): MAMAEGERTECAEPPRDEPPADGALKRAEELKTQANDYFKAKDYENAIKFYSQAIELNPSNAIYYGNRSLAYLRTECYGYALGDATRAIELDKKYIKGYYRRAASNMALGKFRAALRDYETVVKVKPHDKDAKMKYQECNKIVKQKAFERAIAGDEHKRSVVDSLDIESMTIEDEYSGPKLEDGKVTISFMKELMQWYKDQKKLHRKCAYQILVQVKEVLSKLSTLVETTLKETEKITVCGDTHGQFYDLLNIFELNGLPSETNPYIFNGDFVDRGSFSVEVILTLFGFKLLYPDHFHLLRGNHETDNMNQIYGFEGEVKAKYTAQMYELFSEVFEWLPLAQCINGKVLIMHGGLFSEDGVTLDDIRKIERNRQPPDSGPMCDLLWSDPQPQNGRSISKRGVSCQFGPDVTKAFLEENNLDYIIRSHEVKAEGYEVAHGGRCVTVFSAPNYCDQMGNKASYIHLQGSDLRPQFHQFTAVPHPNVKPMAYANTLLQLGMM
MsrA inh: bovine MsrA inhibition; purified bovine MsrA, absorbance read-out; inhibition, % at 15.5 µM; 0.75% of 360,000 active; AID 651718; in the data active means inhibition above about 4.5%;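 further: 0% = vehicle wells with enzyme and 100% = reference inhibitor wells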
ZTA DNA inh: ZTA (EBV) inhibition in EBNA-1 counter-screen. P03206. ZTA-DNA binding, fluorescence polarization. inhibition, % at 11 µM. 0.15% of 320,000 active; in the data active means inhibition above about 33%
EBNA-1 inh: blocks EBNA-1 binding to DNA | inhibition, % at 14.8 µM | 0.34% of 300,000 active | EBNA-1 DNA binding, fluorescence polarization; in the data active means inhibition above about 28%
EBNA-1 confirm: EBNA-1 (EBV) inhibition, confirmation; shares compounds with EBNA-1 inh; Recombinant EBNA-1 DBD, Cy5-DNA fluorescence polarization; inhibition, % at 14.8 µM; 35% of 830 active; AID 2292;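 active means mean inhibition across replicates above a set limit taken from the earlier primary screen, cut at about 28% in these data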;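 further: plate controls were EBNA-1 protein with DMSO for no effect and wells lacking EBNA-1 for full effect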
ZTA counter trip: blocks Epstein-Barr virus ZTA in triplicate, EBNA-1 counter-screen; 830 tested, under 10 active; inhibition, % at 11.1 µM; shares compounds with EBNA-1 inh; Zta-ZRE DNA binding, Cy5 fluorescence polarization;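 active means mean inhibition over triplicates above a set limit taken from the primary EBNA-1 screen, cut at about 37% in these data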;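 further: purified full length Zta protein with Cy5 labeled ZRE DNA probe; 0% = Zta with DMSO and 100% = wells lacking Zta protein; inhibitors lower polarization by freeing the labeled DNA probe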
An asterisk follows results filed as active; x = no result given.

SMILES	MsrA act	PP1 counter	PP5 inh	MsrA inh	ZTA DNA inh	EBNA-1 inh	EBNA-1 confirm	ZTA counter trip
Cc1cc(/C=C2\SC(=S)N(C)C2=O)c(C)n1-c1ccccc1O	-5	1	-1	1	16	35*	43*	-5
CN(C(=O)C(Cl)Cl)C1CC2C=CC1C2 (stereo unspecified)	6	-6	0	0	3	-2	x	x
COc1ccc(-c2cc(CCCC(=O)NCCc3ccc(OC)cc3OC)no2)cc1	-1	4	1	-1	1	36*	46*	13
CNc1ccccc1C(=O)OC	0	-3	0	0	-6	2	x	x
CCCC(=O)N(Cc1cc(=O)[nH]c2ccccc12)c1ccccc1OC	-1	0	1	1	-5	28*	-2	3
COc1ccc(Cc2c(Cl)ncnc2Cl)cc1	-7	0	0	-1	12	33*	-9	-11
CO[C@H]1/C=C/O[C@@]2(C)Oc3c(C)c(O)c4c(O)c(c(C=NN5CCN(C)CC5)c(O)c4c3C2=O)NC(=O)/C(C)=C\C=C\[C@H](C)[C@H](O)[C@@H](C)[C@@H](O)[C@@H](C)[C@H](OC(C)=O)[C@@H]1C	2	3	4	2	2	-1	x	x
Cc1cc(C)n(-c2ccc(C(=O)OCC(=O)NC(c3ccccc3)c3ccccc3)cc2)n1	-3	2	-3	-1	19	32*	26	2
CC(C)c1[nH]nc2c1C(c1ccc(F)cc1)N(Cc1ccccc1)C2=O (stereo unspecified)	x	x	x	0	x	x	x	x
COC(=O)C(C(=O)OC)c1ccc(NC(=O)c2cccc(Cl)c2)cc1	-3	0	1	-1	-3	60*	49*	0
COc1ccc(C(NC(=O)C2CCN(CCOc3ccc(Cl)cc3Cl)CC2)c2cccs2)cc1 (stereo unspecified)	1	x	x	0	x	x	x	x
COc1ccc([N+](=O)[O-])cc1N(CC(O)CN1C(=O)NC(C)(C)C1=O)S(=O)(=O)c1ccccc1 (stereo unspecified)	-2	-1	2	1	-7	5	x	x
Cc1ccc(S(=O)(=O)N(C)C)cc1NC(=O)COC(=O)CCCOc1ccccc1	-4	-2	-1	-1	-8	72*	-9	-1
O=C(c1ccc2c(=O)n(Cc3ccco3)c(=S)[nH]c2c1)N1CCN(c2ccccc2)CC1	0	-1	0	0	-27	40*	-1	-1
COc1ccc(S(=O)(=O)NNC(=O)c2cc3c4ccccc4n(C)c3s2)cc1	-6	3	5	0	-8	32*	18	3
CC1(O)C(=O)C=C2C=C(C3CC3)OC=C2C1=O (stereo unspecified)	x	0	3	x	21	3	x	x
Cc1oc(-c2ccccc2)nc1C(=O)Nc1nccs1	-2	1	1	1	11	52*	0	0
CCCNC(=O)c1ccc2c(=O)c(O)c(-c3ccc(OC)cc3)[nH]c2c1	-4	0	2	x	4	32*	-6	7
COc1ccccc1OCC(=O)Nc1oc(-c2ccccc2)c(-c2ccccc2)c1C#N	-7	9	3	1	-17	-11	x	x
O=C(CCn1c(=S)[nH]c2ccccc2c1=O)Nc1cccc(Cl)c1	-3	-3	-2	1	7	28*	15	5
Cc1cc(C(=O)N/N=C/c2cc(N=Nc3ccccc3)ccc2O)n[nH]1	-1	15*	1	x	17	75*	-7	38*
COc1ccccc1C/C(N)=N/OC(=O)c1ccco1	-14	-2	-3	0	-10	9	x	x
COCCn1c(SCC(=O)Nc2ccccc2OC)nc2c([nH]c3ccccc32)c1=O	-6	-7	1	0	13	30*	-3	17
CC(=O)c1cccc(NC(=O)c2ccc(-c3ccccc3[N+](=O)[O-])o2)c1	-3	-2	4	0	8	36*	4	17
C=CCOC(=O)C1=C(C)NC(C)=C(C(=O)OCC=C)C1c1cn(-c2ccccc2)nc1-c1ccco1	3	0	0	-1	5	53*	22	9
SMILES	MsrA act	PP1 counter	PP5 inh	MsrA inh	ZTA DNA inh	EBNA-1 inh	EBNA-1 confirm	ZTA counter trip
CSc1ccccc1NC(=O)Cn1nnc(-c2ccc(S(C)(=O)=O)cc2)n1	-4	-3	1	0	-1	41*	53*	2
COC(=O)c1ccc2c(=O)[nH]c(CSc3nc(-c4ccc(F)cc4)cs3)nc2c1	-1	-2	3	-2	-17	60*	34*	12
COc1ccc(CCNC(=O)c2sc(=S)n(C)c2N)cc1	-5	0	0	2	-10	28*	3	-5
O=C(CSc1nnnn1C1CC2C=CC1C2)Nc1ccc(C(=O)O)cc1 (stereo unspecified)	-4	-3	0	0	3	5	x	x
COc1ccc(O)c(-c2cc(C(F)(F)C(F)F)nc(-c3ccccc3)n2)c1	5	-2	1	0	-4	31*	8	4
CC(=O)c1cccc(NC(=O)N[C@@H](CC(C)C)C(=O)O)c1	-3	-2	2	3	13	5	x	x
CC(=O)NCc1ccc(S(=O)(=O)N/N=C/c2ccc(Br)cc2)cc1	-2	-2	0	1	-9	8	x	x
COc1ccc(C(=O)COC(=O)CNS(=O)(=O)c2ccc(C)cc2)cc1	-3	-2	3	0	-7	-17	x	x
Cc1cnc(C(=O)Nc2ccc(S(=O)(=O)N(C(C)C)C(C)C)cc2)cn1	-1	1	1	0	0	28*	-1	0
Cc1ccc2[nH]c3c(=O)n(Cc4ccco4)cnc3c2c1	-3	-5	1	-1	15	51*	55*	4
Cc1cccc(OCC(=O)Nc2nonc2NC(=O)COc2cccc(C)c2)c1	-3	5	0	1	12	5	x	x
Cc1ccc(NC(=O)Cn2c(=O)n(CCCC(=O)NCc3ccco3)c(=O)c3ccccc32)cc1	-1	0	2	-1	-5	38*	45*	-7
NS(=O)(=O)c1ccc(NC(=S)NC(=O)c2ccc3c(c2)OCO3)cc1	-3	0	0	1	10	61*	72*	22
O=C(Nc1cccc(-c2nnc(-c3ccccc3)o2)c1)C1CCCCC1	-3	-1	1	0	11	75*	107*	-5
CC(C)(O)P(C)(=O)c1ccccc1 (stereo unspecified)	3	0	1	0	10	-2	x	x
CCOC(=O)c1c(-c2ccccc2Cl)csc1NC(=O)c1cc(S(=O)(=O)N2CCOCC2)ccc1C	-3	7	1	0	4	10	x	x
Cc1nn(-c2ccccc2)c2nc(-c3ccco3)cc(C(=O)O)c12	-3	-2	1	3	10	17	x	x
CCCCN1CCCCC1(C)C(=O)NCc1ccc2c(c1)OCO2 (stereo unspecified)	-2	x	x	-1	x	x	x	x

Screening data as filed in PubChem.
